An excerpt weighted towards active compounds, which were near 11% of everything screened.
NS1 function inh = qHTS Assay for Inhibitors of Influenza NS1 Protein Function; Potency, µM (top dose mostly 46.1 µM); 270,000 tested, 0.4% active; AID 2326, 2010; calls by dose curve; also: actives are rising curves; nearly all actives have a fitted effect of over 50% in size
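In this qHTS, NS1 from influenza A is expressed in budding yeast, where it slows growth. Cells are switched from glucose to 2% galactose medium (pH 6.0, -URA), treated with compound, and growth recovery is read at OD600.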
Sm TGR inh = qHTS Assay for the Inhibitors of Schistosoma Mansoni Peroxiredoxins; purified TGR, DTNB reduction, TNB absorbance 405 nm; Potency, µM (titrated, usually from 114 µM), usual class: inhibitors; 360,000 tested, 3% active; AID 485364, 2010; also: nearly all actives have a fitted effect of over 60% in size
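TGR 20 nM + NADPH 100 uM (dispensed conc.), cpd preinc 15 min RT; start with NADPH (500 uM addition) then DTNB (15 mM addition). Kinetic TNB absorbance, 405 nm filter. Four-parameter Hill fit across titration.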
Pf growth 48h = Primary qHTS for delayed death inhibitors of the malarial parasite plastid, 48 hour incubation; P. falciparum luciferase growth in erythrocytes, 48 h; Potency, µM (highest dose often 28.7 µM), most hits filed as inhibitors; 310,000 tested, 5.9% active; AID 504832, 2011
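First compound was added to culture medium, then infected red cells at 0.1% parasitemia and 2% hematocrit (final). After incubation at 37 C under 5% CO2, luciferase detection reagent was dispensed and light output recorded.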
Pf growth 96h = Primary qHTS for delayed death inhibitors of the malarial parasite plastid, 96 hour incubation. P. falciparum luciferase reporter growth, 96 h. Potency, µM (doses to about 28.7 µM), most hits filed as inhibitors. 320,000 tested, 6.9% active
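P. falciparum expressing integrated firefly luciferase grown in erythrocytes (2% hematocrit, 0.05% parasitemia final) with compounds for 96 hours at 37 C, 5% CO2. Growth inhibition read as loss of luminescence after adding luciferase detection reagent.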
AMA1 RON2 block = qHTS for Inhibitors of AMA1-RON; Towards Development of Antimalarial Drug Lead: Primary Screen. Plasmodium falciparum AMA1 (3D7) - RON2 peptide interaction. AlphaScreen AMA1-biotinylated RON2 peptide binding. Potency, µM (series often up to 58.2 µM), actives largely listed as inhibitors. 360,000 tested, 0.2% active. AID 720542, 2013; also: nearly all actives have a fitted effect of over 45% in size
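AMA1 (3D7) with his tag at 25 nM final met compounds first, then biotinylated RON2 peptide at 25 nM; detection used donor plus acceptor beads, 10 µg/mL apiece, read by AlphaScreen after 30 min at room temperature.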
Large screens that a line does not name were inactive; ! = not active in a repeat. Unless noted, calls follow the shape of the dose curve; as a rule, active = well fitted curve in the direction sought with a large enough effect; inconclusive = small, poorly fitted or top-dose-only effect, or another doubt; inactive = no such curve, though single readings can be large; an effect the other way counts as inactive or inconclusive.

Oc1ccc(CCNc2c3ccccc3nc3ccccc23)cc1O	Pf growth 48h 13µM, Pf growth 96h 3.3µM, AMA1 RON2 block inconclusive
COc1ccc(/C=C/c2cc(-c3ccc(C)cc3)o[n+]2C)cc1	Pf growth 48h inconclusive, Pf growth 96h 0.15µM
CC(C)NC(=S)NC(c1ccccc1)(c1ccccc1)c1ccccc1	Pf growth 48h 6.57µM, Pf growth 96h 8.28µM
O=C(N/N=C/c1ccncc1)c1cccc(S(=O)(=O)Nc2ccc(Cl)cc2)c1	none
CCOc1ccc(CCNC(=O)CCCn2c(=O)c3cccn3c3cccnc32)cc1	none (no result: NS1 function inh, Pf growth 48h, Pf growth 96h, AMA1 RON2 block)
Cc1ccc(C(=O)N(CC(=O)NC2CCCC2)c2cccc(F)c2)s1	none
CN(C)CCNC(=O)c1ccc2c(=O)n(Cc3ccc(Cl)cc3)c(=S)[nH]c2c1	Sm TGR inh 45µM, Pf growth 48h inconclusive
COC(=O)c1ccccc1NC(=O)CCCS(=O)(=O)c1nc(-c2ccccc2OC)cc(C(F)(F)F)n1	none (no result: NS1 function inh, Pf growth 48h, Pf growth 96h, AMA1 RON2 block)
Oc1ccccc1/C=N/Nc1nc2ccccc2o1	Pf growth 48h 2.6µM, Pf growth 96h 2.1µM
COc1cc(NC(=O)CSc2ccc(-c3ccco3)nn2)cc(OC)c1	Sm TGR inh 32µM, Pf growth 96h 10µM
COc1cc(NC(C)=O)ccc1NC(=O)c1cc2ccccc2o1	Pf growth 96h 12µM
COCC(C)n1c(SCC(=O)N2CC(=O)Nc3ccccc32)nc2ccccc2c1=O (stereo not given)	Pf growth 48h 13.1µM, Pf growth 96h inconclusive (no result: NS1 function inh)
Cc1ccc(NC(=S)N=Nc2c(O)[nH]c3ccccc23)cc1	Pf growth 48h 5.22µM, Pf growth 96h 1.85µM (no result: NS1 function inh)
O=C(c1ccccc1Cc1ccccc1)N1CCN(S(=O)(=O)c2ccccc2)CC1	Pf growth 96h inconclusive
Cc1ccc(C(c2ccc(C)o2)c2cccc([N+](=O)[O-])c2O)o1	Sm TGR inh inconclusive, Pf growth 48h 7.4µM, Pf growth 96h 4.7µM, AMA1 RON2 block inconclusive
Cc1ccc(C)c(NC(=O)COc2cccc3c2CCN(Cc2ccccc2C)C3=O)c1	Pf growth 48h inconclusive, Pf growth 96h 10µM
COC(=O)CCCC1=CC2=CC(=O)C(C)(OC(=O)c3cccs3)C(=O)C2=CN1CCc1ccccn1 (stereo not given)	Pf growth 48h inconclusive, Pf growth 96h inconclusive
Clc1ccc(CNC2CCCC2)cc1	none (no result: Pf growth 48h)
CC(=O)NC1=NN(C(C)=O)C(C)(c2ccc3ccccc3c2)S1 (stereo not given)	Pf growth 48h 2.9µM
O=C(NCCCn1cccn1)C1CCC(=O)N(Cc2ccccc2F)C1 (stereo not given)	none
O=C(CNC(=O)c1ccccc1)NCCCSc1ccccc1	none (no result: NS1 function inh, Sm TGR inh, Pf growth 48h, Pf growth 96h)
CCCc1nnc(NC(=O)CCC(=O)N2CCN(Cc3ccc(Cl)cc3)CC2)s1	Pf growth 96h 11.7µM
COc1ccc(C(=O)CSc2nc(C)cc(=O)[nH]2)cc1C	none (no result: Pf growth 48h)
COc1ccccc1N(Cc1ccccc1)S(=O)(=O)c1cccc(C(=O)NC2CC(C)(C)NC(C)(C)C2)c1	Pf growth 48h 5.9µM, Pf growth 96h 4.7µM (no result: NS1 function inh)
Cc1cc([N+](=O)[O-])ccc1NC(=O)CSc1nncn1-c1cccnc1	none
CC(=O)c1cccc(Nc2nc(-c3sc(N)nc3C)cs2)c1	Pf growth 48h inconclusive, Pf growth 96h 17µM
CCOc1ccccc1NC(=O)c1cccc(S(=O)(=O)N(Cc2ccccc2)c2ccccc2OC)c1	Pf growth 96h 2.6µM
O=C(NCCCc1ccncc1)C1CCC(=O)N(Cc2ccc(Cl)cc2)C1 (stereo not given)	Pf growth 96h 10µM
CCOC(=O)C(C(C)=O)c1c(Br)c(O)c(O)c2c(C(=O)c3ccc(C)cc3)coc12 (stereo not given)	Sm TGR inh 4.5µM (no result: Pf growth 48h, Pf growth 96h)
CCN1C(=O)c2ccccc2S(=O)(=O)c2ccc(C(=O)NCc3ccc(F)cc3)cc21	none (no result: NS1 function inh, Pf growth 48h, Pf growth 96h, AMA1 RON2 block)
CC(C)C(NC(=O)CCNC(=O)c1ccc(C(C)(C)C)cc1)c1nc2ccccc2[nH]1 (stereo not given)	Pf growth 48h 8.3µM, Pf growth 96h inconclusive (no result: NS1 function inh)
CCOc1ccccc1CN1C(=O)NC(C)(c2ccccc2)C1=O (stereo not given)	Pf growth 96h 9.28µM
CC(=O)Nc1nnc(SCC(=O)N2C(C)CCCC2C)s1 (stereo not given)	Pf growth 96h 12µM
COc1ccccc1N1CCN(Cc2nnc(-c3ccccc3C)o2)CC1	none (no result: NS1 function inh, Pf growth 48h, Pf growth 96h, AMA1 RON2 block)
O=C(Nc1cccc(-n2cnnn2)c1)c1cccc(Cl)c1	none
COc1ccc(-c2ccc(SCC(=O)NCc3ccco3)nn2)cc1	none
COC(=O)C1=C(C)NC2=C(C(=O)CC(C)(C)C2)C1c1ccsc1 (stereo not given)	Pf growth 48h inconclusive, Pf growth 96h inconclusive
CCc1cccc(N2C(=O)N(Cc3c(F)cccc3Cl)c3ccccc3S2(=O)=O)c1	none (no result: NS1 function inh, Pf growth 48h, Pf growth 96h, AMA1 RON2 block)
COc1cccc(-c2cc(C(=O)N3CCN(C(c4ccccc4)c4ccccc4)CC3)no2)c1	Pf growth 48h 8.3µM, Pf growth 96h 1.5µM
O=[N+]([O-])c1ccccc1Oc1ccc(C(F)(F)F)cn1	none (no result: NS1 function inh)
CN(C)S(=O)(=O)c1cccc(NC(=O)C2CCN(S(=O)(=O)c3cccs3)CC2)c1	none (no result: NS1 function inh, Sm TGR inh, Pf growth 48h, Pf growth 96h)
CCn1c(SCc2ccc([N+](=O)[O-])cc2)nnc1C(C)NC(=O)c1ccc(C)cc1 (stereo not given)	Pf growth 96h 10µM
O=C(CSc1ccc2nnc(-c3ccccn3)n2n1)Nc1ccccc1C(F)(F)F	Pf growth 96h inconclusive, AMA1 RON2 block inconclusive
CCCS(=O)(=O)c1ncc(Cl)c(C(=O)Nc2ccc(S(=O)(=O)Nc3ncccn3)cc2)n1	Sm TGR inh 13µM, Pf growth 96h inconclusive
CCCC(=O)Nc1nnc(S(=O)(=O)N(C)Cc2ccco2)s1	Sm TGR inh 4.5µM
CC1CN(C(=O)COC(=O)COc2ccc(C#N)cc2)CC(C)O1 (stereo not given)	none (no result: NS1 function inh)
